# Measurements as given in PubChem BioAssay (EPA / NIEHS).
# Active and inactive are the calls of the source. How the source made its calls: active means hit-call score of the fitted dose curve at least 0.9, where 1 is the maximum; inactive means score below 0.9.
# Assay: IUF_NPC1a_proliferation_area_72hr: Leibniz Research Institute for Environmental Medicine (IUF) 72-hour Neural Progenitor Cell Proliferation Area Assay (NPC1a) (AID 2284208)
# Experimental: IUF_NPC1 is a cell-based, multiplexed assay that uses hNPC, a human primary neural progenitor cells, with measurements taken at 72 hours after chemical dosing in a 96-well plate. Human neural progenitor cells (hNPC) are generated from human fetal brain cortex at gestational week (GW) 16-19. Grown in suspension culture and under proliferative conditions (proliferation media and growth factors), these cells represent neural progenitor cell proliferation. In the NPC1 assay, hNPC's are exposed to the test compound for 72h. Cell proliferation is assessed as an increase in sphere area using automated phase contrast imaging and as incorporation of Bromodeoxyuridine (BrdU) during DNA synthesis using a luminescence-based cell proliferation ELISA. In parallel, the cell viability is assessed using an alamar blue viability assay and the cytotoxicity using a lactate dehydrogenase dependent membrane integrity assay.IUF_NPC1a_proliferation_area_72hr is one of 4 assay components measured from the IUF_NPC1 assay. It is designed to measure cell proliferation as assessed by an increase in sphere area over 72 h using automated phase contrast imaging.Data from the IUF_NPC1a_proliferation_area component was analyzed at the endpoint IUF_NPC1a_proliferation_area in the positive analysis fitting direction relative to DMSO as the negative control and baseline of activity. Using a type of growth reporter, gain or loss-of-signal activity can be used to understand cell proliferation effects.
# After the cell expansion period, the cells are cultured for up to four weeks in which they are passaged every week. Between one to three days after passaging, depending on the size chosen for passaging, spheres at a size of 0.3 mm are used in the assay. For the assessment of neural progenitor cell proliferation, the spheres are plated in poly-Hema coated 96-well U-bottom plates filled with proliferation medium containing growth factors (EGF and FGF). One 0.25 - 0.35 mm big sphere is plated in the middle of each well. Within 3 days NPCs proliferate and grow in size. Cultivation during the test method is performed at 37C and 5% CO2 at a pH of 7.2-7.6. As a positive control, spheres are cultivated in the absence of growth factors (EGF and FGF), which dramatically reduces proliferation. Exposure starts on the plating day (day 0) and is continued over three days, without chemical renewal, until the experiment is terminated. The assay is terminated by the assessment of cell viability, cytotoxicity, and proliferation by BrdU. All endpoints are generated from the same experimental run and from each well/sphere in the 96-well plate.
Compound,outcome,AC50
OCCOCCO,inactive,–
CCCCOC(=O)c1ccccc1C(=O)OCc1ccccc1,inactive,–
O=P(OCCCl)(OCCCl)OCCCl,inactive,–
CCC[CH2][Sn]([Cl])([CH2]CCC)[CH2]CCC,–,673 nM (active)
CC(C)(C)C(O)(CCc1ccc(Cl)cc1)Cn1cncn1 (stereo not given),inactive,–
COC(=O)Nc1nc2ccccc2[nH]1,inactive,–
CC(C)COC(=O)c1ccccc1C(=O)OCC(C)C,inactive,–
COP(=S)(OC)SCN1C(=O)c2ccccc2C1=O,inactive,–
CNC(=O)Oc1cccc2c1OC(C)(C)C2,inactive,–
[O-][Cl+]O,inactive,–
